BoNT-F LC inh: inhibitors of Botulinum neurotoxin F light chain protease | inhibition, % at 10 µM | AID 588497 | Multiplex microsphere protease cleavage assay, flow cytometry | hit rate 0.22% among 360,000; in the data active = inhibition above about 35%, passing the limit was not always enough; inconclusive = no clear call, values can overlap the other calls
Bead autofluor: flagged as autofluorescent in microsphere protease counterscreen; fluorescence intensity (test concentration not listed); hit rate 3.1% among 360,000; compound autofluorescence counterscreen, microsphere flow cytometry; hits give high values; in the data active = fluorescence intensity above about 16000; inconclusive = no clear call, values can overlap the other calls
BoNT-A LC inh2: inhibitors of Botulinum neurotoxin A light chain protease; multiplex microsphere protease substrate cleavage, flow cytometry; inhibition, % at 10 µM; hit rate 0.17% among 360,000; AID 588499
SARS 3CLpro inh: SARS-CoV 3CLpro protease inhibition. P0C6X7. inhibition, % at 6 µM. recombinant SARS-CoV 3CLpro, quenched FRET peptide cleavage. hit rate 0.14% among 290,000; in the data active = inhibition above about 12%
Anthrax LF inh2: inhibitors of Bacillus anthracis lethal factor protease; hit rate 0.12% among 360,000; multiplex microsphere protease cleavage assay, LF; inhibition, % at 10 µM; P15917
Large screens that a line does not name were inactive; ! = not active in a repeat. Hits are enriched below; roughly 3.5% of the tested compounds scored in any of these assays. Cut-off read from the data, not from the text of the source, unless noted: active = inhibition above about 30%; inconclusive = no clear call, values can overlap the other calls; inactive = below that.

c1ccc(-n2cnc3cc(NCc4cccs4)ccc32)cc1	Bead autofluor 23254, BoNT-A LC inh2 inconclusive
CCOc1cc(CNCC2CCCN2CC)cc(Cl)c1OC (configuration not stated)	none
Cc1cc(C)n(CCO)c(=O)n1	Bead autofluor 20285, BoNT-A LC inh2 inconclusive
CC(C)NC(=O)CSc1nc2ccccc2n1-c1ccccc1	Bead autofluor 22704
CCC(OC(=O)CCc1nc2ccccc2[nH]c1=O)C(=O)c1ccccc1 (configuration not stated)	Bead autofluor 17407
COC(=O)C1=C(C)NC(=S)NC1c1ccc(OC(=O)c2ccco2)cc1 (configuration not stated)	none
COC(=O)c1cc(-n2cccc2)ccc1N1CCOCC1	none
O=C(O)C1C(c2ccccc2)C(C(=O)Oc2ccccc2)C1c1ccccc1 (configuration not stated)	Bead autofluor 24658
CSc1ncccc1C(=O)N1CCN(S(=O)(=O)c2ccc3c(c2)OCCO3)CC1	none (no result: SARS 3CLpro inh)
O=C(COc1ccccc1)N1CCNC1=O	Bead autofluor 21620
CC(=O)Nc1nonc1NC(C)=O	none
Cn1c(=O)c2c(nc(N3CCN(c4ccccn4)CC3)n2Cc2ccccc2Cl)n(C)c1=O	Bead autofluor 21245, BoNT-A LC inh2 inconclusive
COc1ccc(-n2cnc3cc(NCc4ccccn4)ccc32)cc1	Bead autofluor 18683
O=c1cc(-c2ccccc2)oc2ccc(Cl)cc12	none (no result: SARS 3CLpro inh)
COc1c(C)cccc1C(=O)Nc1ccc(N2CCN(S(C)(=O)=O)CC2)cc1	none
CCCCC1CCC(C(=O)Nc2ccccc2)CC1 (configuration not stated)	Bead autofluor 16463, BoNT-A LC inh2 inconclusive
O=C(COC(=O)COc1ccc(Cl)cc1Br)NCCC1=CCCCC1	none (no result: SARS 3CLpro inh)
Cc1ccc(S(=O)(=O)N2CCOCC2)c2nsnc12	Bead autofluor 17116
CNc1nnc(-c2ccncc2)s1	Bead autofluor 16766
COc1ccccc1C(O)P(=O)(OC(C)C)c1ccc(N(C)C)cc1 (configuration not stated)	none
CCCOc1ccc(C(CC(=O)O)NC(=O)C23CC4CC(CC(C4)C2)C3)cc1 (configuration not stated)	Bead autofluor 23418
Cc1ccc(Cn2c(=N)c(C#N)cc3c(=O)n4cccc(C)c4nc32)cc1	none (no result: BoNT-F LC inh, Bead autofluor, BoNT-A LC inh2, Anthrax LF inh2)
CCN(CC)c1ccc(/C=N/N2CCN(Cc3cccc4ccccc34)CC2)c(O)c1	Bead autofluor 23476
O=C(c1ccc2c(=O)n(CCc3ccccc3)c(=O)[nH]c2c1)N1CCN(c2ccccc2)CC1	none
CCC1CCc2c(sc3ncnc(N4CCOCC4)c23)C1 (configuration not stated)	none
O=C(COc1ccc([N+](=O)[O-])cc1)NNC(=S)NC(=O)c1ccc(Br)cc1	none
Cc1ccc(S(=O)(=O)CCC(=O)OCC(=O)NC(=O)c2ccccc2)cc1	Bead autofluor 40297 (no result: SARS 3CLpro inh)
Cc1ccc(/C=C2/CCc3c([nH]c4ccccc34)C2=O)cc1	Bead autofluor 23420
CCCCN(CCCC)S(=O)(=O)c1ccc(NS(=O)(=O)c2ccc(NC(C)=O)cc2)cc1	Bead autofluor 21196, BoNT-A LC inh2 inconclusive
CCCCn1nnnc1NCc1cccs1	Bead autofluor 19115
COc1cc(=O)[nH]c(SCc2c(F)c(F)c(F)c(F)c2F)n1	Bead autofluor 18910
CCCCn1c(N)c(N(CCOC)C(=O)c2cc(S(=O)(=O)N3CCCCC3)ccc2Cl)c(=O)[nH]c1=O	none
O=C(NCCCNCc1ccccc1)c1ccccn1	Bead autofluor 24330!
CCN(C(=O)CSc1nc2nc(C)cc(C)n2n1)c1cccc(C)c1	Bead autofluor 16126
COc1cc(Br)cc(CN2CCN(C)CC2)c1O	Bead autofluor 22111, BoNT-A LC inh2 inconclusive
COc1ccccc1CC(=O)Nc1cc(Cl)ccc1O	Bead autofluor 18515, BoNT-A LC inh2 inconclusive
Cc1noc2c1C(c1ccc(N(C)C)cc1)C1=C(CC(C)(C)CC1=O)N2 (configuration not stated)	none
O=c1c(-c2ccccc2Cl)coc2c(CN3CCCCC3)c(O)ccc12	none
COc1ccc([C@H]2N[C@]3(CCCN(Cc4ccc(C(F)(F)F)cc4)C3=O)[C@H]3C(=O)N(Cc4ccccc4)C(=O)[C@@H]23)cc1	none (no result: SARS 3CLpro inh)
COc1cccc(-n2ccnc2SCC(=O)Nc2cc(C)on2)c1	none
CCCc1ccc(C2=Nn3c(nnc3C(C)C)SC2)cc1	none
COC(=O)CCC(=O)Nc1ccc(OC)cc1	none
CC(=O)c1c(C)[nH]c(C(=O)OCC(=O)NCC(C)C)c1C	none
COc1ccc(N2CCN(Cc3nc(N)nc(Nc4ccc(C)c(Cl)c4)n3)CC2)cc1	Bead autofluor 21102
CCn1c(CC(=O)Nc2ccc(C)cc2)nnc1SCC(=O)NCCc1ccccc1	Bead autofluor 24526
CN1CCN(C(=O)c2ccc3c(=O)n(Cc4ccc(Cl)cc4)c(=S)[nH]c3c2)CC1	Bead autofluor 20632
COc1ccc(OCCNC(=S)Nc2cccc3ccccc23)cc1	Bead autofluor 22439
COC(=O)c1ccccc1NC(=O)C1CCCCC1C(=O)O (configuration not stated)	Bead autofluor 23211, BoNT-A LC inh2 inconclusive
O=C(CCCN1C(=O)c2ccccc2C1=O)Oc1ccc(F)cc1	Bead autofluor 23354
Cc1nc2cc(-c3ccccc3)nn2c(C)c1CCC(=O)N1CCN(c2ccccc2)CC1	none
CC(=O)Nc1sc(C)c(C)c1CN1CCN(S(=O)(=O)c2ccccc2)CC1	none
Cn1c(SCc2ccc(F)cc2)nnc1-c1ccccn1	Bead autofluor 23620
CCN(CC)c1ccc(NC(=O)c2ccc3c(c2)c(C)c(C)n3C)cc1	none
C#Cc1ccc(NC(=O)C2(C)CCN2C(=O)Cc2ccc(C(C)(C)C)cc2)cc1 (configuration not stated)	none (no result: SARS 3CLpro inh)
Cc1ccccc1C(=O)Nc1ccccc1C(=O)NCc1ccccc1	Bead autofluor 21881
CC(=O)N1CCN(C(=O)c2ccco2)CC1	none
O=C(CSc1nc2ccccc2c(=O)n1-c1ccccc1)c1c[nH]c2ccccc12	none
CC(=O)Nc1cc2c(cc1NC(=O)Cn1nc(-c3ccc(F)cc3)ccc1=O)OCCO2	none
Cc1ccc(-n2c(=O)c(C#N)cc3c(=O)n4cccc(C)c4nc32)cc1	Bead autofluor 20956, BoNT-A LC inh2 inconclusive
C=C(C)CSc1nnc2n(N)c(=O)c3ccccc3n12	none
CSc1nnc(-c2ccc(S(=O)(=O)N3CCOCC3)cc2)n1CC1CCCO1 (configuration not stated)	Bead autofluor 17507
Cc1ccc(-c2ccc(=O)[nH]n2)cc1	Bead autofluor 21252
CC(C)N1CCN(Cc2cc(F)ccc2-n2cccn2)CC1CCO (configuration not stated)	none
CSc1ccccc1C(=O)Nc1ccccc1C	none
COc1ccc(S(=O)(=O)N2CCOC2CNC(=O)C(=O)NCCc2ccccc2OC)cc1C (configuration not stated)	none
CC(C)(C)NC(=O)CN(C(=O)CS(=O)CC(=O)Nc1ccc(F)cc1)c1ccc(F)c(Cl)c1 (configuration not stated)	Bead autofluor 20160
